Among the data in ChEMBL document CHEMBL1157539, “Thousands of chemical starting points for antimalarial lead identification” (Nature, 2010) are IFI values, retold here.

Each structure is given as a SMILES string. Over roughly 13,000 compounds, “IFI” has its median near 4; the highest 2% begin near 17. For the sample, the highest values were picked, then their nearest neighbours and some compounds at random.

The nature of the test: GSK_TCMDC: Inhibition Frequency Index (IFI). The number of non-kinase HTS assays where a compound showed > 50 % inhibition, expressed as a percentage of the number of such assays in which the compound was tested. The format is functional.
On to `Nc1nccc2ccc(-c3cccc(O)c3)cc12`, for which the IFI came to 7.14%.
On to `CCCCCCCN(CCCCCCC)CCCC(=O)Nc1ccnc2ccc(OC)cc12`, for which the IFI was 7.87%.
For the compound `CC(C)(C)OC(=O)N[C@@H](Cc1ccccc1)C(=O)Nc1cccc(-c2cccc(NC(=O)[C@H](Cc3ccccc3)NC(=O)OC(C)(C)C)c2)c1`, the IFI was 0.72%.
The same measure for `COc1ccc(CNc2ncnc3c2[nH]c2ccc(F)cc23)cc1`: 17.2%; for `Nc1c2c(nc3ccc(NC(=O)c4ccccc4)cc13)CCCC2`: 2.86%; for `C[C@H](Cc1ccc(C[C@@H](C)NC[C@H](O)c2cccc(Cl)c2)cc1)NC[C@H](O)COc1ccccc1`: 7.91%.
Next, `O=C(/C=C/c1ccc(Cl)c(Cl)c1)NCCCCCCN1CCCN(C(=O)Nc2ccc(C(F)(F)F)cc2)CC1`: 12.3%.
The same measure for `CCCCCCCc1c(C)nc2cc(OC)ccc2c1O`: 0%.
Turning to `CC(C)COc1ccc(Cl)cc1Cc1ccc(-c2nc3cc(N4CCN(C)CC4)ccc3[nH]2)o1`, the IFI is 17.2%.
With `CCCCNC(=N)Nc1ccc(OCCCOc2ccc(NC(=N)NCCCC)cc2)cc1`, the IFI was 2.99%.
The same measure for `Oc1c(C(Nc2ccccn2)c2ccco2)cc(Cl)c2cccnc12` (stereo unspecified): 22.6%; for `C=CCc1ccc(C[C@H](NC(=O)OC(C)(C)C)C(=O)OC)cc1`: 18.9%; for `C[C@H](Cc1ccc(CCc2ccc(C[C@@H](C)NC[C@H](O)c3cccc(Cl)c3)cc2)cc1)NC[C@H](O)c1cccc(Cl)c1`: 21.6%.
Next, `OC(c1cc(C(F)(F)F)nc2c(F)cccc12)C1CCCCN1` (stereo unspecified): 0%; `CC(C)(C)OC(=O)Nc1cccc(-c2csc(NC(=N)N)n2)c1`: 4.08%.
Next, `CC(CNC(=O)[C@H]1CNCCN1C(=O)CCCc1ccccc1)c1ccccc1` (stereo partly specified): 2.84%; `COc1cccc2c1CCN(CCN1CCC(NC(=O)c3ccc(-c4cccc(Cl)c4Cl)cc3)CC1)C2`: 7.63%; `O=C(Oc1ccc(C2CNCCc3c2cc(OC(=O)c2ccc(O)cc2)c(OC(=O)c2ccc(O)cc2)c3Cl)cc1)c1ccc(O)cc1` (stereo unspecified): 5.07%.
Consider `COc1ccc(C=NN=c2cc(C)[nH]c3ccc(C)cc23)c2ccccc12`, for which the IFI was 7.09%.
Next, `CCCCNS(=O)(=O)c1ccc(NC(=O)c2cc([N+](=O)[O-])ccc2Cl)cc1`: 5.17%; `CCC(C)c1ccc(NC(=O)C(C)c2ccc([N+](=O)[O-])cc2)cc1` (stereo unspecified): 23.7%.
Next, `CCN(CC)c1ccc(C(c2ccc(N(CC)CC)cc2)c2ccc([N+](=O)[O-])cc2)cc1`: 4.35%; `C=CCNS(=O)(=O)c1ccc(NC(=O)C(C)Oc2ccc([N+](=O)[O-])cc2)cc1` (stereo unspecified): 14.8%; `CCC(C)c1ccc(NC(=O)Nc2ccnc3ccccc23)cc1` (stereo unspecified): 10.2%.
Next, `CCCNS(=O)(=O)c1ccc(NC(=O)C(C)Oc2ccc([N+](=O)[O-])cc2)cc1` (stereo unspecified): 17.5%.
For the compound `CS(=O)(=O)c1ccc2[nH]c(-c3cc(-c4cccc(F)c4)cnc3N)nc2c1`, the IFI was found to be 6.45%.
Next, `CC(=O)Nc1cccc(Nc2nccc(Nc3ccc(Oc4ccccc4)cc3)n2)c1`: 4.96%; `COc1ccc(-c2ccc(NC(=O)c3cccc(Cl)c3)cc2)cc1CN1CCN(C)CC1`: 7.84%; `CCOC(=O)c1ccc(NC(=O)N(Cc2ccc(-c3ccc(CN4CCNCC4)cc3)cc2)C2CCN(Cc3ccccc3)CC2)cc1`: 7.64%.
`Cc1cc(N[C@@H](Cc2ccccc2)C(=O)NCCOc2ccccc2)nc(NCCc2cccs2)n1` returned an IFI of 11.6%.
Next, `Cc1cc(N)c2cc(NC(=O)c3ccc4ccccc4c3)ccc2n1`: 6.08%; `Cc1nc(-c2ccc(-c3ccc(NC(=O)c4coc5ccc(N6CC(C)N(C)C(C)C6)cc45)cc3)c(C)c2)no1` (stereo unspecified): 4.08%; `O=C(Nc1ccc(Cl)cc1)N[C@H]1CCN(Cc2ccc(OCCCN3CCCCC3)cc2)C1`: 7.14%.
The compound `CCN(CC)CCCC(C)Nc1ccnc2ccc(OC)cc12` (stereo unspecified) displayed an IFI of 0.73%.
The same measure for `COc1ccccc1CNc1ccnc(N2CC(Oc3ccc(F)cc3)C2)n1`: 4%.
Next, `CCCCOc1ccc(C(=O)C(CCC(CNC(C)(C)C)C(=O)c2ccc(OCCCC)cc2)CNC(C)(C)C)cc1` (stereo unspecified): 25.4%; `CCCCCNC(=N)c1ccc(OCCCCCOc2ccc(C(=N)NCCCCC)cc2)cc1`: 5%.
The same measure for `CCCCNC(=N)c1ccc(OCCCCCOc2ccc(C(=N)NCCCC)cc2)cc1`: 2.26%; for `O=C(Nc1ccccc1)Nc1cccc(-c2cccc(-c3nc4cc(F)ccc4[nH]3)c2)c1`: 3%.
`Cc1ccc2[nH]c(-c3cc(-c4ccc(CO)cc4)cnc3N)nc2c1`: the IFI came out at 5.51%.
Next, `c1ccc2oc(-c3cc4ccncc4cc3OC3CCNCC3)cc2c1`: 8.77%; `CCc1cn(CCc2ccccc2)c2ccc(C(=O)N[C@@H](Cc3ccccc3)[C@H](O)CNC(C)(C)CCCC(C)C)cc12`: 8.7%; `O=C(N[C@@H](Cc1ccccc1)[C@H](O)CNCCC(F)(F)F)c1cccc(OCC2CC2)c1`: 6.1%.
The same measure for `CC(C)CCCC(C)(C)NC[C@@H](O)[C@H](Cc1ccccc1)NC(=O)c1cccc(CCC2CC2)c1`: 22.4%; for `CCc1cn(CCOC)c2ccc(C(=O)N[C@@H](Cc3ccccc3)[C@H](O)CNC(C)(C)CCCC(C)C)cc12`: 5.07%.
The same measure for `CC(C)CCCC(C)(C)NC[C@@H](O)[C@H](Cc1ccccc1)NC(=O)c1cccc(OCC2CC2)c1`: 18.6%; for `O=C(N[C@@H](Cc1ccccc1)[C@H](O)CNCCC(F)(F)F)c1cccc(CCC2CC2)c1`: 6.1%; for `CC(C)C(C(=O)Nc1ccc2c(c1)OCO2)c1ccc(Cl)cc1` (stereo unspecified): 9.18%.
On to `O=C(NC1CCN(Cc2ccc(F)cc2)CC1)c1ccc(-c2cccc(C(F)(F)F)c2)s1`, for which the IFI is 24.6%.
The same measure for `CCN(CC)CCCNc1ncc2c(-c3ccc(NC(=O)Nc4cc(C(F)(F)F)ccc4F)cc3)nn(C)c2n1`: 10.8%; for `Nc1nccc2ccc(-c3ccncc3)cc12`: 3%; for `CCCn1c(O)nnc1SCC(=O)Nc1cc(C(F)(F)F)ccc1Cl`: 1.57%.
The same measure for `CCOC(=O)c1ccc(NC(=O)N[C@H]2CCN(CCCCCNC(=O)/C=C/c3ccc(Cl)c(Cl)c3)C2)cc1`: 7.91%; for `O=S(=O)(Nc1cccc(CCN2CCCCC2CCN2CCCC2)c1)c1ccc(Oc2ccccc2)cc1` (stereo unspecified): 17.5%.
As for `COc1ccc(CCCN2C(=O)C(c3ccccc3)(c3ccccc3)N=C2N)cc1`, the IFI stood at 8.65%.
For the compound `Cc1cccn2c(=O)c3cc(C(=O)NCCc4ccccc4)c(=N)n(CCCOC(C)C)c3nc12`, the IFI was found to be 4.3%.
